In PubChem BioAssay (NCI):
Compounds without any hit were thinned out: in the full panel of roughly 79,000, 15% have a hit. Unmarked numbers belong to inactive results. The source made the active and inactive calls. No stated cut-off is given here; in the data, active means growth inhibition above about 70%; inactive means the rest.

Experiments:
[1] = NCI Yeast Anticancer Drug Screen. Data for the rad50 strain (AID 155);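 further: 0% = growth of vehicle-only cultures of the same strain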; details: S. cerevisiae rad50 strain growth inhibition, active compounds read high
Procedure, shortened: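 Genetically altered yeast (DNA repair pathway); compound treatment; growth inhibition vs vehicle ctrl.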

[2] = NCI Yeast Anticancer Drug Screen. Data for the mec2-1 strain (AID 157); details: S. cerevisiae mec2-1 strain, active compounds read high
Procedure, shortened: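 Yeast mec2-1 mutant treated with compound. Readout: growth inhibition vs vehicle controls.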

[3] = NCI Yeast Anticancer Drug Screen. Data for the sgs1 mgt1 strain (AID 161);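 further: 0% = growth of cultures given vehicle only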; details: S. cerevisiae sgs1 mgt1 strain, active compounds read high
Procedure, shortened: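 Test agents were incubated with a DNA-repair-mutant yeast strain. Growth was then read and compared against vehicle-treated controls.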

[4] = NCI Yeast Anticancer Drug Screen. Data for the cln2 rad14 strain (AID 165);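 further: 0% = growth equal to vehicle treated cultures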; details: S. cerevisiae cln2 rad14 strain, active compounds read high
Procedure, shortened: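 cln2 rad14 yeast strain; compound exposure; growth inhibition read vs vehicle controls.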

[5] = NCI Yeast Anticancer Drug Screen. Data for the bub3 strain (AID 167); details: S. cerevisiae bub3 mutant strain, active compounds read high
Procedure, shortened: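 Yeast carrying a defined mutation is treated with each compound, and growth is compared with that of vehicle-exposed cells to give inhibition.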

[6] = NCI Yeast Anticancer Drug Screen. Data for the mlh1 rad18 strain (AID 175); details: S. cerevisiae mlh1 rad18 strain growth inhibition, active compounds read high
Procedure, shortened: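 Yeast w/ defined DNA-repair lesions; compound exposure; growth vs vehicle controls → % inhibition.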

[7] = at 5.0 µM (retest, dose inferred, filed as 0.5)
[8] = at 50.0 µM (retest, dose inferred, filed as 5.0)

SMILES	growth inhibition [1, 7]	growth inhibition [1, 8]	growth inhibition ([1]; at 50.0 µM)	growth inhibition [2, 7]	growth inhibition [2, 8]	growth inhibition ([2]; at 50.0 µM)	growth inhibition [3, 7]	growth inhibition [3, 8]	growth inhibition ([3]; at 50.0 µM)	growth inhibition [4, 7]	growth inhibition [4, 8]	growth inhibition ([4]; at 50.0 µM)	growth inhibition [5, 7]	growth inhibition [5, 8]	growth inhibition ([5]; at 50.0 µM)	growth inhibition [6, 7]	growth inhibition [6, 8]	growth inhibition ([6]; at 50.0 µM)
O=C1C(SCCO)=C(SCCO)C(=O)c2ccccc21	8%	87% (active)	87% (active)	20%	61%	57.5%	16%	66%	66.7%	-4%	48%	17.8%	44%	83% (active)	89.3% (active)	17%	77% (active)	93.7% (active)
COC(=O)/N=C/CCC(O)NC(=O)OC (stereo not given)	1%	1%	40.3%	-20%	2%	1.85%	2%	-2%	-3.15%	-1%	3%	46.5%	-2%	-3%	-18.8%	-9%	4%	11.7%
COc1ccc(Oc2cc3c[n+](C)ccc3cc2OC)cc1	4%	90% (active)	99% (active)	-3%	57%	99% (active)	-3%	91% (active)	99.4% (active)	2%	70% (active)	98% (active)	0%	90% (active)	98% (active)	15%	88% (active)	98.8% (active)
O=C(Nc1ccccc1C(=O)O)c1ccccc1	-7%	50%	44%	2%	-6%	23.5%	-5%	-22%	79.7% (active)	-2%	-14%	-11.6%	-14%	30%	36%	-7%	23%	78.2% (active)
CC(C)C12CCC3(CCC4C(C)(C(=O)O)CCCC4(C)C3C1)C(CN)C2 (stereo not given)	3%	98% (active)	97.3% (active)	9%	98% (active)	95.5% (active)	17%	95% (active)	94.9% (active)	-20%	98% (active)	97.8% (active)	-4%	98% (active)	96% (active)	6%	98% (active)	93.3% (active)
Cc1nn(C(=S)S)c(C)c1N=Nc1cccc(F)c1	15%	29%	88.2% (active)	-1%	18%	46.1%	5%	-1%	88.6% (active)	1%	5%	24.4%	-1%	7%	72.5% (active)	-1%	21%	90% (active)
Cc1ccc(S(=O)(=O)NC(CCC(=O)Nc2ccccc2)C(=O)O)cc1 (stereo not given)	-4%	0%	12.8%	-4%	-4%	18.9%	-6%	-20%	21.2%	-5%	-15%	22%	-3%	2%	96.2% (active)	0%	-2%	40.5%
CN(C)C(=S)/N=c1\ssc(=S)n1Cc1ccco1	22%	-7%	1.55%	0%	-8%	-3.4%	-15%	-9%	-15.8%	-7%	-11%	0.45%	2%	-5%	47.3%	-2%	-9%	-4.25%
COc1ccccc1C(=O)Nc1ccc(Cl)c(C(=O)OC(C)C)c1	16%	33%	-1.8%	7%	20%	22.2%	14%	-32%	70.8% (active)	14%	38%	58.6%	13%	47%	73.2% (active)	15%	65%	28.7%
CCCCCCCCNc1nc(Cl)nc2c1cnn2C	2%	40%	0.3%	-1%	59%	-17.9%	3%	68%	24.2%	-4%	62%	-10.6%	-5%	80% (active)	42.4%	12%	84% (active)	45.5%
